The text below walks through data of PubChem BioAssay AID1851 (National Center for Advancing Translational Sciences (NCATS), 2009).

Screen size: about 16,000 compounds; about 5,800 (36%) were called active. Roughly 23% stayed inconclusive and do not appear here. The list shows a part of the results. A number with no mark means an inactive call. Calls follow the shape of the dose curve; as a rule, active = well fitted curve in the direction sought with a large enough effect; inconclusive = small, poorly fitted or top-dose-only effect, or effect the other way; inactive = no such curve, though single readings can be large or run the other way.
% is scaled to controls: 0 for no effect and ±100 for the full control effect.

The target of this assay is Cytochrome P450 2C19 (Homo sapiens) (UniProt P33261). Nature of the assay: Cytochrome panel assay with activity outcomes. To be noted: recombinant CYP, pro-luciferin dealkylation, luminescence, p450-cyp2c19; series mostly up to 57.1 µM; activity, negative = inhibition: at the top concentration.
Chain of Cytochrome P450 2C19 (Homo sapiens) (P33261 whole entry, looked up): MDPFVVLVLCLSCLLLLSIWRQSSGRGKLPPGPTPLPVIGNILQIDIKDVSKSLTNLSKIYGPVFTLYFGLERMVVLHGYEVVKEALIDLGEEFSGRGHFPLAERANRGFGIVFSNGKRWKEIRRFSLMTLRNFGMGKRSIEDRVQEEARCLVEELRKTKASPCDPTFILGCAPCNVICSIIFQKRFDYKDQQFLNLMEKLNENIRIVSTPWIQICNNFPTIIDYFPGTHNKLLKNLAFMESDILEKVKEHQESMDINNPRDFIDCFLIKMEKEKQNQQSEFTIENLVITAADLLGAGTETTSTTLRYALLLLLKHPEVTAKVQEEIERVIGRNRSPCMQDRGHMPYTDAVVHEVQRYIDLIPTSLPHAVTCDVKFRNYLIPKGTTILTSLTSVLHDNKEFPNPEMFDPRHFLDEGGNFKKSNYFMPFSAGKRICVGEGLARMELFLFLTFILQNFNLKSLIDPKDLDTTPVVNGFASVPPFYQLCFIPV
`CCCC[C@H]1C[C@@H]1[C@@H]1N(P(=O)(c2ccccc2)c2ccccc2)C[C@@](O)(c2ccccc2)CC12CC2`: the “activity, negative = inhibition” value was -12.3%.
A word on the AC50: it is the concentration at which the activity in the assay is half-maximal. On to `COc1ccccc1-c1cncnc1NCc1cccs1`, for which the AC50 is 2 µM (active).
The same measure, in the same setting: the same measure for `O=C(COC(=O)c1cccnc1Nc1cccc(C(F)(F)F)c1)NCc1ccc2c(c1)OCO2`: 3.55 µM (active).
For the compound `COc1ccc(NC(=O)N2CC[C@@]3(CCCN(S(C)(=O)=O)C3)C2)cc1`, the “activity, negative = inhibition” value was 17.2%.
`COc1ccc(NC(=O)c2cc(S(=O)(=O)N3CCS(=O)(=O)CC3)ccc2Cl)cc1`: the “activity, negative = inhibition” value is 31.1%.
As for `CC(Sc1nc(-c2ccccc2)cc(C(F)(F)F)n1)C(=O)N1CCCCC1` (stereo not drawn), the AC50 is 10 µM (active).
On the same count and under the same terms, the result for `O=C(Nc1cccc(C(F)(F)F)c1)c1ccc(Cn2cc(Br)cn2)o1` reads 2.24 µM (active).
Regarding `COc1ccc(S(N)(=O)=O)cc1C(=O)NCCCN1CCN(c2ccc(C)cc2)CC1`, the “activity, negative = inhibition” value was -18.3%.
Regarding `COc1ccc(S(=O)(=O)N2CCCN(CCC(=O)Nc3cccc(C(F)(F)F)c3)CC2)cc1`, the AC50 was 2.51 µM (active).
Regarding `COc1ccc(C)cc1NC(=O)CCC(=O)Nc1nnc(C(F)(F)F)s1`, the “activity, negative = inhibition” value was -6.2%.
For `CC12CS(=O)(=O)CC1SC(=S)N2c1ccccn1` (stereo not drawn), the “activity, negative = inhibition” value is -12.6%.
For the compound `COc1ccc(NC(=O)N2CC[C@@]3(CCCN(C(=O)c4cccn4C)C3)C2)cc1`, the “activity, negative = inhibition” value was 4.63%.
On to `Cc1cc(C)c(C(N)=O)c(SCC(=O)c2ccc(Cl)cc2)n1`, for which the AC50 was 8.91 µM (active).
As for `COC(=O)N1CCC2(CCCN(C(=O)Nc3cccc(F)c3)C2)CC1`, the “activity, negative = inhibition” value is -26.4%.
Take `O=[N+]([O-])c1ccc(Cl)c(/C=N/N2CCN(Cc3ccccc3Cl)CC2)c1`: the AC50 was 3.98 µM (active).
On to `COc1ccc(C(=O)N2CCC3(CCN(C(=O)Nc4cccc(F)c4)CC3)CC2)cc1`, for which the “activity, negative = inhibition” value was -19.4%.
Take `Cc1ccc(C2C3=C(CCCC3=O)Nc3nc(SCC(=O)NCc4ccco4)[nH]c(=O)c32)cc1` (stereo not drawn): the “activity, negative = inhibition” value is -4.69%.
On to `CCCCNC(=O)CCC(=O)Nc1ccc2nc(N3CCOCC3)cc(C)c2c1`, for which the AC50 is 25.1 µM (active).
For `O=C(NCCC1=CCCCC1)C1CCCN(c2nc3ccccc3o2)C1` (stereo not drawn), the AC50 was 2.82 µM (active).
For the compound `COc1ccc(N(C)S(=O)(=O)c2ccc3c(c2)CCC(=O)N3)cc1`, the AC50 is 6.31 µM (active).
As for `O=C(NC(Cc1ccccc1)C(=O)O)/C(=C\c1ccco1)NC(=O)c1ccc(Br)cc1` (stereo not drawn), the “activity, negative = inhibition” value is 18.4%.
On to `O=C(Nc1ccccc1)C(Cc1ccccc1)NC(=O)C12CC3CC(CC(C3)C1)C2` (stereo not drawn), for which the “activity, negative = inhibition” value was 28.6%.
For the compound `N#Cc1cccc(NC(=O)N2CC3(CCN(C(=O)c4cnccn4)CC3)C2)c1`, the “activity, negative = inhibition” value was -18.3%.
On to `Cc1ccc(NNS(=O)(=O)c2ccc(C)cc2)cc1`, for which the AC50 was 7.08 µM (active).
Take `CCN(C(=O)Cn1c(=O)oc2ccccc21)c1cccc(C(F)(F)F)c1`: the AC50 is 3.55 µM (active).
As to `COc1ccc2c(c1)c(CC(=O)O)c(C)n2C(=O)c1ccccc1`, the “activity, negative = inhibition” value is -11.9%.
Still for that read-out and setting: the same measure for `CC1(C)OC(=O)C(=CNc2cccc(O)c2)C(=O)O1`: -19.5%.
Consider `COc1cnc(-c2ccccc2)nc1Oc1cccc(C)c1`, for which the AC50 was 7.94 µM (active).
`CSCCC(NC=C1C(=O)OC(C)(C)OC1=O)C(=O)O` (stereo not drawn): the “activity, negative = inhibition” value was -4.41%.
Take `Cc1cc(C)n(C(=O)c2cc3ccccc3c(=O)o2)n1`: the AC50 is 1.58 µM (active).
As for `O=C(CCc1nc(-c2ccccc2)no1)NCCc1ccccc1`, the AC50 is 5.01 µM (active).
For the compound `CCOC(=O)N/N=C1/C[C@@H](O)[C@@H](O)[C@@H]2[C@@H]3C(=O)N(Cc4ccc5c(c4)OCO5)C(=O)[C@H]3CC[C@@H]12`, the activity, negative = inhibition is 4.88% [at 11.4 µM].
Take `COc1ccc2nc(C)cc(SCC(=O)Nc3c(C)cc(C)cc3C)c2c1`: the AC50 was 2.51 µM (active).
As to `NS(=O)(=O)c1cc(C(=O)O)cc(N2CCCC2)c1Oc1ccccc1`, the “activity, negative = inhibition” value was 8.74% [at 25.6 µM].
For the compound `Cc1ccc2nc(NC(=O)CSc3nc4c(c(=O)n3C)SC(C)C4)sc2c1` (stereo not drawn), the AC50 was 5.62 µM (active).
Regarding `COCCN1CN=C(Nc2nc3ccccc3o2)NC1`, the “activity, negative = inhibition” value was -42.2%.
Regarding `C/C(=C\c1ccc(Cl)cc1)C(C)(C)C(=O)O`, the “activity, negative = inhibition” value was -25.9% [at 11.4 µM].
For `CCN(CC)CCN1C(=O)c2cccc3cc(N)cc(c23)C1=O`, the activity, negative = inhibition was 44.4% [at 11.4 µM].
For `COCCn1c(=O)c(-c2ccccc2)nc2cnc(Nc3ccccc3)nc21`, the “activity, negative = inhibition” value is -23.5%.
For `CCC(=O)OCc1c(C(F)(F)F)nn(C)c1Sc1ccc(F)cc1`, the AC50 was 1.41 µM (active).
Consider `O=C1CCN(S(=O)(=O)c2ccccc2)N1`, for which the AC50 is 17.8 µM (active).
Consider `CN1CCN(c2ncc3nc(-c4cc(F)cc(F)c4)c(=O)n(CCC#N)c3n2)CC1`, for which the “activity, negative = inhibition” value was -4.3%.
For `NC(=O)C[C@H](N)C(N)=O`, the activity, negative = inhibition is -4.71% [at 11.4 µM].
On to `CCCCN(CCCC)CCCOC(=O)c1ccc(N)cc1`, for which the activity, negative = inhibition is -26.5% [at 25.6 µM].
The same measure, in the same setting: the same measure for `C/C(CCN1CCCCc2nc(C)c(C)cc21)=N\OC[C@@H](C)[C@H](OCc1ccccc1)C(C)C`: -22.2% [at 11.4 µM].
Same read-out and setting: the same measure for `Cc1noc(C)c1-c1nc(NC2CCNCC2)c2ccccc2n1`: -9.75%.
As for `Cn1cc(-c2nc3cnc(N4CCNCC4)nc3n(C3CC3)c2=O)c2ccccc21`, the AC50 is 20 µM (active).
For the compound `Cc1ccc(NC(=O)/C(=C\c2ccc3c(c2)OCO3)NC(=O)c2ccco2)cc1`, the “activity, negative = inhibition” value is -26.4%.
